# Pol kappa inh = qHTS for Inhibitors of Polymerase Kappa | DNA polymerase kappa (Homo sapiens), Q9UBT6 | purified Pol kappa, fluorescent DNA synthesis assay, 10 min | Potency, µM (top dose mostly 107 µM), for the others: at the top dose activity, negative = inhibition, usual class: inhibitors | hit rate 0.53% among 400,000 | AID 588579, 2011; note: % is set by controls: 0 for no effect and ±100 for the full control effect
# Target sequence (Q9UBT6 whole entry, looked up): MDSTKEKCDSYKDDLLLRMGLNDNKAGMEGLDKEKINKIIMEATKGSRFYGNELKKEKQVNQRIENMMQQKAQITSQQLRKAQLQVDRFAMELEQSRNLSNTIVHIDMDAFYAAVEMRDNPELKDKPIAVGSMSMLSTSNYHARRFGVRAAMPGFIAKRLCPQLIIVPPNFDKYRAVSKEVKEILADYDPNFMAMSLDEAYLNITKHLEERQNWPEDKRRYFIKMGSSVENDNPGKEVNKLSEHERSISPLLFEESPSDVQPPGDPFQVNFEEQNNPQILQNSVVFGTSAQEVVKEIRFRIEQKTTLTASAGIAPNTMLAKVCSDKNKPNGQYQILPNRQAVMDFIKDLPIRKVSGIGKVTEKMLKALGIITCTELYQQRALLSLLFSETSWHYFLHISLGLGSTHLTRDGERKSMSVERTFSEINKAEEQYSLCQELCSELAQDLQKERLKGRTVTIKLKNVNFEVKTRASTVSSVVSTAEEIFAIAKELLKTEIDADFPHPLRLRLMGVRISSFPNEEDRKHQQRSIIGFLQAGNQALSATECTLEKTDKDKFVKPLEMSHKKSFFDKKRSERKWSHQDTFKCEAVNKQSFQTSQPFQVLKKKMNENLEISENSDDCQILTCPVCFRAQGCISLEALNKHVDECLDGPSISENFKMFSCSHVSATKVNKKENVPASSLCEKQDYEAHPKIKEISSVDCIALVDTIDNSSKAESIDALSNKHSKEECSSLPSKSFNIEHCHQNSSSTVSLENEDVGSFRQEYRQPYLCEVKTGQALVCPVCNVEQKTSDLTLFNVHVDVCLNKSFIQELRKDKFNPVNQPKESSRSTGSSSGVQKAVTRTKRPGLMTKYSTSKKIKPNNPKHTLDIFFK
#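 Pol kappa 10 nM + cpd, 15 min RT; start w/ substrate 50 nM final; fluorescence kinetic read, 0 and 10 min. Neg ctrl: buffer, no enzyme.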
# POLI inh = qHTS for Inhibitors of Polymerase Iota; AID 588590, 2011; DNA polymerase iota (Homo sapiens), Q9UNA4; Potency, µM (highest dose often 115 µM), for inactives: top-dose activity, negative = inhibition, usual class: inhibitors; Pol iota fluorescent replication assay, 10 min; hit rate 1% among 390,000
#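 Fluorescent replication assay read twice, at 0 min and 10 min after adding 50 nM (final) substrate. Enzyme (10 nM) and compounds were first incubated 15 min at room temperature; enzyme-free buffer wells were negative controls.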
# POLH inh = qHTS for Inhibitors of Polymerase Eta; hit rate 1.2% among 390,000; DNA polymerase eta (Homo sapiens), Q9Y253; Potency, µM (series often up to 114 µM), inactives show top-dose activity change, negative = inhibition, hits mostly inhibitors; AID 588591, 2011; recombinant Pol eta, fluorescent DNA replication assay; note: % is set by controls: 0 for no effect and ±100 for the full control effect
#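 Pol eta (10 nM) was preincubated with compounds for 15 min at room temperature, after which fluorescent replication substrate (50 nM final) was added to start the reaction. Fluorescence was read kinetically at 0 and 10 min.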
# Pol beta inh = qHTS Assay for Inhibitors of DNA Polymerase Beta; Pol beta primer extension/strand displacement, fluorescence kinetic; hit rate 1.3% among 340,000; P06746; Potency, µM (titrated, usually from 114 µM), inactives show at the top dose activity change, negative = inhibition, most hits filed as inhibitors; note: % is set by controls: 0 for no effect and ±100 for the full control effect
#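 Pol beta (10 nM) was preincubated with compound for 15 min at room temperature. The reaction was then started with 50 nM substrate and read immediately and after a further 10 min at room temperature.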
# TDP1 inh = qHTS Assay for Inhibitors of Tyrosyl-DNA Phosphodiesterase (TDP1); Tyrosyl-DNA phosphodiesterase 1 (Homo sapiens), Q9NUW8; recombinant TDP1, AlphaScreen DNA substrate cleavage; Potency, µM (series often up to 130 µM), inactives show top-dose activity change, negative = inhibition, usual class: inhibitors; hit rate 0.28% among 350,000; note: % is set by controls: 0 for no effect and ±100 for the full control effect; nearly all actives have a fitted effect of over 40% in size
#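 Recombinant human Tdp1 (E. coli-expressed, 1 nM final) preincubated with compounds 15 min at room temperature, then 5'-biotin/3'-phosphotyrosine-FITC DNA substrate (15 nM final) added for 5 min. AlphaScreen beads (10 ug/ml final) added 10 min; cleavage lowers signal.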
# The depositor's hits bear a star; ? = inconclusive; . = no result shown; ! = not confirmed by another sample; [ ] = dose if it differs, or a comment. A selection: hits, their analogues and other compounds. The true share with any hit is near 2.4%. Calls come from the whole dose curve; as a rule, active = well fitted curve in the direction sought with a large enough effect; inconclusive = small, poorly fitted or top-dose-only effect, or another doubt; inactive = no such curve, though single readings can be large; an effect the other way counts as inactive or inconclusive. Potency is the fitted concentration of half-maximal effect.
SMILES,Pol kappa inh,POLI inh,POLH inh,Pol beta inh,TDP1 inh
O=C(Cc1cccs1)Nc1ccc(Cl)cc1,-1%,?,-8%,0%,7%
CCN(CC)CCNc1cccc2sc3ccccc3c(=O)c12,.,.,-9%,.,.
O=C1COCCN1,-23%,-15%,.,.,7%
O=C(Cc1cccs1)Nc1ccc(F)cc1F,-38%,-22%,79µM*,-9%,0%
CCN(CC)CCNC(=O)c1cc2c(-c3ccc(Cl)cc3)nn(C)c2s1,-17%,?,10%,16µM*,0%
Cc1ccccc1NC(=O)CSc1nc(-c2ccco2)nc2cc(=O)[nH]n12,-44%,?,-7%,?,.
COc1cccc(Cn2cccc(NC(=O)Nc3ccccc3C)c2=O)c1,4%,13µM*,-5%,-28%,6%
CC(=O)Nc1cccc(S(=O)(=O)N2CCN(S(=O)(=O)c3ccc4c(c3)OCCO4)CC2)c1,.,.,.,.,-3%
O=C(Nc1cc(Cl)ccc1O)c1cc2nc(-c3ccc4c(c3)OCO4)cc(C(F)(F)F)n2n1,-8%,-14%,-6%,-1%,2%
CCc1ccccc1NC(=O)C1CCCN1S(=O)(=O)c1ccc(-c2ccc(=O)[nH]n2)s1 (centres undefined),-25%,?,40µM*,-28%,5%
O=C1c2ccccc2C(=O)N1c1cncc2ccccc12,.,.,.,.,3%
CCCCS(=O)(=O)N1CCc2nc(-c3ccccc3)c3c(c2C1)CO[C@@H](C)C3,.,.,.,.,-2%[21 µM]
CCOc1ccccc1NC(=O)CN1CCCCCC1,-9%,168%,-19%,15%,14µM*
CCS(=O)(=O)N1Cc2ccccc2CC1C(=O)Nc1cc(S(C)(=O)=O)ccc1Cl (centres undefined),?,35µM*,?,-11%,4%
Cc1cccc(C)c1NC(=O)CS(=O)CC(=O)Nc1ccc(F)cc1F (centres undefined),-16%,20%,1%,8%,2%
O=C1NNC(c2ccccc2)=N/C1=C\c1ccco1,-41%,?,?,10µM*,9%
Cc1ccc(CSCCNC(=O)CN(c2cc(C)ccc2C)S(C)(=O)=O)cc1,-4%,0%,-9%,-10%,3%
O=C(O)C1C2C=CC(C2)C1C(=O)NCc1ccco1 (centres undefined),?,-9%,50µM*,-2%,-5%
CC(=O)Nc1cccc(-n2cc3c(c2-c2ccccc2Cl)c(=O)n(C)c(=O)n3C)c1,89µM*,?,8%,27%,7%
COc1ccccc1N1CSC2=C(C#N)C(c3ccc(SC)cc3)CC(=O)N2C1 (centres undefined),?,?,45µM*,25µM*,6%
Cc1ccc2c(CNCCc3ccco3)c(C(=O)O)n(Cc3ccc(F)cc3)c2c1,-10%,8%,-13%,-2%,5%
COc1ccc(CCNC(=O)CCc2nc3sc4c(c3c(=O)[nH]2)CCCC4)cc1,-27%,?,?,35µM*,-6%
O=C(c1cc2c(=O)[nH]c3ccccc3c2s1)N1CCN(c2ccc(F)cc2)CC1,-1%,7%,.,-20%,0%
COc1ccc(C(=O)OCC(=O)Nc2sccc2C(N)=O)cc1OC,4%,-9%,-15%,20%,0%
COc1ccc(C2C(=O)N(C3CCCCCC3)CC(=O)N2Cc2ccc(C)cc2)cc1 (centres undefined),0%[60.1 µM],17%,11%,2%,5%
SMILES,Pol kappa inh,POLI inh,POLH inh,Pol beta inh,TDP1 inh
O=C(CSc1nc(-c2ccccc2)nc2ccccc12)Nc1cccc(C(=O)O)c1,1%,?,35µM*,0%,5%
Cc1nnc2ccc(-c3ccc(NS(=O)(=O)c4ccccc4[N+](=O)[O-])cc3)nn12,?,?,40µM*,.,-2%
O=C(COC(=O)c1cc(S(=O)(=O)N2CCc3ccccc3C2)ccc1Cl)NCc1ccco1,?,?,20µM*,40µM*,3%
CCC(Sc1nc2c(sc3ccccc32)c(=O)n1CCc1ccc(OC)c(OC)c1)C(=O)N(CC)CC (centres undefined),-8%[60.1 µM],-15%,-14%,4%,4%
Cc1cc(Br)ccc1OCC(=O)NNC(=O)C(=O)Nc1ccccc1,-19%,?,-16%,28µM*,3%
O=C(Nc1ccc(N2CCOCC2)c2nonc12)C1CCCC1,-7%,?,-6%,31%,6%
Cc1ccc(NC(=O)CCn2c(=O)c3cccn3c3ccccc32)c(C)c1,1%,89µM*,0%,0%,3%
CCC(=O)N1CCc2cc(S(=O)(=O)CCC(=O)N3CCN(c4ccccc4)CC3)ccc21,0%,16%,-14%,0%,1%
Cc1cc2ccccn2c1C(=O)c1nc(NCc2ccccc2)ncc1Cl,4%,79µM*!,-12%,4%,8%
O=C1NC(=S)N(C(=O)c2ccc(F)cc2)/C1=C/c1ccccc1,-6%,6%,?,-22%,1%
O=C(Nc1ccc2nn(-c3ccccc3)nc2c1)c1ccc2c(c1)OCO2,-31%,-9%,?,40µM*,.
CC(=O)c1ccc2noc(-c3ccccc3)c2c1,12%,34%,-6%,20%,-3%
O=C(OCC(=O)N1N=C(c2ccc(Cl)cc2)CC1c1ccco1)c1cncc(Br)c1 (centres undefined),?,?,45µM*,.,-1%
CC(C)C1Nc2c(O)cc(Cl)c([N+](=O)[O-])c2C2C=CCC21 (centres undefined),1%[60.1 µM],?,2%,?,7%
Cc1c(C(=O)N(Cc2ccco2)Cc2cccs2)oc2ccccc12,?,40µM*,?,.,0%
CCN(CC(=O)Nc1ccc(OC)cc1)C(=O)Cc1cccs1,?,32µM*,56µM*,.,.
Cc1ccc(Cn2c(=O)n(Cc3ccccc3Cl)c(=O)c3ccccc32)cc1,-6%,26%,-1%,4%,6%
COc1ccc(-c2noc(-c3ccc(N4CCOCC4)c([N+](=O)[O-])c3)n2)cc1OC,-3%,12%,-13%,2%,9%
CC(C)Nc1nc(NC(C)C)nc(Nn2cnnc2)n1,-21%,-11%,2%,-1%,0%
COC(=O)c1sc2nc(CSc3nc4ccc(C)cc4[nH]3)[nH]c(=O)c2c1C,-22%,5%,?,-5%,5%
C#CCOCCOCCOCCNc1nc(N2CCN(C(=O)CCCCCCCCCCNC(=O)[C@H](CCCCN)n3cc(CCO)nn3)CC2)nc(N2CCN(C(=O)CCCCCCCCCCNC(=O)[C@H](CCCCN)n3cc(C[C@@H](C)CC)nn3)CC2)n1,-25%,?,79µM*,.,0%
CSCCOC(=O)c1[nH]c2c(c1C)C(=O)CC(c1ccco1)C2 (centres undefined),32µM*,?,18µM*,7.9µM*,13µM*
COc1ccccc1OCC(=O)OCC(=O)Nc1sccc1C(N)=O,-32%,?,25µM*,?,-1%
